This is a sample that favours compounds with a hit; in the whole collection about 0.76% have one here.
PrP 5UTR inh: inhibition of PrP 5' UTR reporter expression; cell-based PrP 5' UTR mRNA reporter, plate reader; 340,000 tested, 0.35% active; inhibition, % (concentration not given with the values); AID 488862, 2010; in the data active = inhibition above about 52%
FadD28 binding: inhibitors of FadD28 bisubstrate probe binding, primary screen, biochemical, fluorescence polarization, single point | inhibition, % at 12.5 µM | AID 588549, 2011 | Mycobacterium tuberculosis FadD28 fatty-acid-AMP ligase | 360,000 tested, 0.22% active; in the data active = inhibition above about 8.5%, passing the limit was not always enough; inconclusive = no clear call, values can overlap the other calls
Rv3671c protease: Rv3671c serine protease inhibitors, primary screen, biochemical, fluorescence polarization, M. tuberculosis H37Rv | P9WHR9 | 320,000 tested, 0.048% active | AID 2606, 2010 | inhibition, % at 5.96 µM; in the data active = inhibition above about 38%;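 note: extracellular domain of Rv3671c used as enzyme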
Target sequence (P9WHR9 whole entry, looked up, the tested form may be a part): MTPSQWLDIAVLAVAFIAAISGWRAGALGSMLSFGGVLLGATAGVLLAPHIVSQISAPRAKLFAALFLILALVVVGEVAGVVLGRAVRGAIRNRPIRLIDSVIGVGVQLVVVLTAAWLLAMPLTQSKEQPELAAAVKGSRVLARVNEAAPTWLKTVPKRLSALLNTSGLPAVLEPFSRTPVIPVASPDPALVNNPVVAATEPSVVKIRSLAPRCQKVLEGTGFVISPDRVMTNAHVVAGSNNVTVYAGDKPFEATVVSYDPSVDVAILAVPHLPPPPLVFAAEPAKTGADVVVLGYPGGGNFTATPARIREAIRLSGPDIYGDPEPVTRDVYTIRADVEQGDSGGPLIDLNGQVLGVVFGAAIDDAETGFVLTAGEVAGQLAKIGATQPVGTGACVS
UGM FP inh: M. tuberculosis UGM enzyme inhibitors, primary screen, biochemical, fluorescence polarization, single point; UDP-galactopyranose mutase (Mycobacterium tuberculosis (strain ATCC 25618 / H37Rv)), …; purified UGM, fluorescence polarization probe displacement; inhibition, % at 10 µM; 320,000 tested, 0.06% active; in the data active = inhibition above about 10%, passing the limit was not always enough; inconclusive = no clear call, values can overlap the other calls
BH1578 lux ind: inducers of Vibrio cholerae quorum light production without autoinducers, primary screen, BH1578 luxS cqsA deficient, single point; activation, % at 18.7 µM; V. cholerae BH1578 lux reporter, luminescence, 6 h; 350,000 tested, 0.16% active; in the data active = activation mostly above about 9.7%, no sharp cut-off; inconclusive = no clear call, values can overlap the other calls; inactive = mostly below about 3.7%
Mtb betalactam: beta-lactam sensitization of Mtb H37Rv, H37Rv; inhibition, % at 25 µM; 330,000 tested, 0.27% active; M. tuberculosis H37Rv growth with meropenem, percent inhibition; call rule not given here;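 note: growth measured after seven days incubation then overnight dye step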
PrP 5UTR single: prion 5' UTR mRNA inhibition, cherry-pick retest; shares compounds with PrP 5UTR inh; cell-based prion protein 5' UTR reporter, plate reader; inhibition, % at 2.5 µM; 1,100 tested, 48% active; AID 504592, 2011; in the data active = inhibition above about 54%; inconclusive = no clear call, values can overlap the other calls
Of the large screens only hits and unclear results are named; the others gave an inactive call (follow-up assays come after a bar, where shown).

CCN(CC)S(=O)(=O)c1ccc(C(=O)NCCc2ccccn2)cc1	PrP 5UTR inh 78 | PrP 5UTR single inactive
COc1cc(NC(=O)Cn2c(=O)n(CC3CCCO3)c(=O)c3cc(OC)c(OC)cc32)cc(OC)c1 (stereo not drawn)	none
Cc1ccc(C2/C(=C(\O)c3ccc4c(c3)OCCO4)C(=O)C(=O)N2Cc2cccnc2)cc1 (stereo not drawn)	none
CC(C)CNC(=S)NNC(=O)c1csc2c1CCC(C)C2 (stereo not drawn)	none (no result: PrP 5UTR inh)
O=C(O)c1cc(S(=O)(=O)N2CCCCC2)ccc1Cl	none
O=C(Nc1ccncc1)C1COc2ccccc2O1 (stereo not drawn)	none
O=[N+]([O-])c1ccccc1S(=O)(=O)Nc1ccc(S(=O)(=O)Nc2nccs2)cc1	none
Cc1ccc(NC(=O)Cc2ccccc2)cc1S(=O)(=O)N1CCOCC1	none
O=C(Nc1cccc2ncccc12)c1cccnc1	PrP 5UTR inh 74 | PrP 5UTR single inactive
Cn1cccc1/C=C1\SC(=S)N(NC(=O)c2ccccc2Cl)C1=O	none
CCC(C)[C@H](NC(=O)Nc1ccc(C(C)=O)cc1)C(=O)OC (stereo partly drawn)	none
Cc1cn([C@H]2C[C@H](O)[C@@H](CNCc3ccc(Oc4cc(-n5cccn5)ncn4)cc3)O2)c(=O)[nH]c1=O	none (no result: PrP 5UTR inh, Rv3671c protease, UGM FP inh, Mtb betalactam)
Cc1ccc(CNC(=O)C2CCN(c3nnc(N4CCCC4=O)s3)CC2)cc1	PrP 5UTR inh 69 | PrP 5UTR single inactive
C=CCOc1ccccc1CN1CCC(Cc2ccccc2)CC1	none
CN(C)C(CNC(=O)CSc1nc2sc3c(c2c(=O)n1C)CCC3)c1ccccc1 (stereo not drawn)	none
CCOC(=O)C1=CN(CC2CCCCC2)CCC1=O	PrP 5UTR inh 84 (no result: Rv3671c protease, UGM FP inh, Mtb betalactam) | PrP 5UTR single inactive
COC(=O)CNC(=O)C12CC3CC(C1)CC(c1ccc(C)cc1)(C3)C2	PrP 5UTR inh 78 | PrP 5UTR single inactive
O=C(CCCc1ccccc1)c1ccc2c(c1)OCCO2	PrP 5UTR inh 83 | PrP 5UTR single 89
Cc1ccc(C(=O)Nc2ccc3ncccc3c2)cc1	PrP 5UTR inh 56 | PrP 5UTR single inactive
COC(=O)c1c(C)cc(O)c(C=O)c1O	none
CN(C)CCNC(=O)c1ccccc1	none
Cc1cccc(Oc2sc(C(=O)c3ccccc3)c(N)c2C#N)c1	none (no result: UGM FP inh)
COc1ccc(/C=N\NC(=O)C2C(=O)NCC2c2ccccc2)cc1O (stereo not drawn)	PrP 5UTR inh 71 | PrP 5UTR single inactive
CC1CCCN(c2ccc([N+](=O)[O-])cc2C(=O)c2ccccc2)C1 (stereo not drawn)	PrP 5UTR inh 61 | PrP 5UTR single 80
CC[C@]12c3[nH]c4ccccc4c3CCN1C(=O)C(CC(=O)NCCc1ccccn1)C[C@@H]2C(=O)N1CCN(C(=O)c2ccco2)CC1 (stereo partly drawn)	PrP 5UTR inh 67 | PrP 5UTR single inactive
O=C(Nc1ccc(OCc2ccccc2Cl)cc1)c1cccnc1	PrP 5UTR inh 66 | PrP 5UTR single 71
O=C(O)c1ccc(-c2ccc(/C=N/Nc3ccc([N+](=O)[O-])cc3)o2)cc1	none
Cc1nnc(NN2CCOCC2)[nH]c1=O	PrP 5UTR inh 84 | PrP 5UTR single inactive
O=C(NCCc1ccccc1)c1ccc2c(c1)OCCCO2	PrP 5UTR inh 92 | PrP 5UTR single 91
CSCC(O)Cn1ncc2ccccc2c1=O (stereo not drawn)	none
CC(C)C(NC(=O)C(C(C)C)N(C)C)C(=O)N(C)C(C(=O)N1CCCC1C(=O)N1CCCC1C(=O)NCc1ccccc1)C(C)C (stereo not drawn)	PrP 5UTR inh 62 (no result: Rv3671c protease, UGM FP inh, Mtb betalactam) | PrP 5UTR single 89
O=C(COc1ccc(Br)cc1)NCCCN1CCCC1=O	none (no result: UGM FP inh)
CCC1=C2CC[C@H]3C(=O)N(c4ccccc4)C(=O)[C@H]3[C@H]2[C@@]2(C)C(=NCc3ccccc3)OC(=O)N2C1=O	PrP 5UTR inh 76 | PrP 5UTR single inactive
CC(C)(C)NC(=O)c1nn(Cc2ccccc2)c(=O)c2ccccc12	none
COC(=O)c1cn(NC(=O)c2ccc([N+](=O)[O-])c(C)c2)c(=O)c2ccccc12	FadD28 binding inconclusive
CC(=O)c1ccccc1NC(=O)C1CCCN(C(=O)c2ccc(Cl)cc2)C1 (stereo not drawn)	none (no result: PrP 5UTR inh)
C[C@]12CCC3C(CCC4=CC(O)CC[C@@]43/C=N/O)C1(O)CCC2C1=CC(=O)OC1 (stereo partly drawn)	PrP 5UTR inh 80 | PrP 5UTR single 70
CCN(CC)c1ccc(C2NC(=O)c3ccccc3N2)cc1 (stereo not drawn)	PrP 5UTR inh 60 (no result: Rv3671c protease, UGM FP inh, Mtb betalactam) | PrP 5UTR single inactive
CC(C)OC(=O)c1cc(C(=O)c2cc(Br)ccc2O)coc1=N	PrP 5UTR inh 63 | PrP 5UTR single inactive
Cc1nn(-c2ccccc2)c(C)c1/C=N/NC(=O)c1cc(-c2ccccc2)n[nH]1	PrP 5UTR inh 66 | PrP 5UTR single 80
O=C(NCCc1ccccc1)c1ccc2c(c1)OCCO2	PrP 5UTR inh 88 | PrP 5UTR single 83
COC(=O)C1=C(c2ccccc2OCc2ccccc2)C[C@@H]2CC[C@H]1N2C(=O)NCCc1ccc(F)cc1	PrP 5UTR inh 58 | PrP 5UTR single inactive
COC(=O)c1cn(NC(=O)c2ccccc2[N+](=O)[O-])c(=O)c2ccccc12	PrP 5UTR inh 56 | PrP 5UTR single inactive
CCOC(=O)N1CCN(c2cc(=O)n(-c3ccc(OC)cc3)c(=O)[nH]2)CC1	none
CCOC(=O)c1ccc(NC(=O)NCc2cccnc2)cc1	none
O=C(/C=C/Nc1ccccc1Br)c1ccccn1	PrP 5UTR inh 89 | PrP 5UTR single 83
Nc1ncnc2c(C3OC(CO)C(O)C3O)scc12 (stereo not drawn)	PrP 5UTR inh 58 (no result: Rv3671c protease, UGM FP inh, Mtb betalactam) | PrP 5UTR single 82
Cc1ccc(C(=O)c2cc([N+](=O)[O-])ccc2N2CCCCC2)cc1	PrP 5UTR inh 56 | PrP 5UTR single 86
O=C(c1ccccc1)n1ccc(-c2cnc(-c3ccccc3)s2)n1	PrP 5UTR inh 54 | PrP 5UTR single inactive
CC(=O)NCCc1ccc(S(=O)(=O)Nc2ccc3c(c2)OCCO3)cc1	none
Cc1ccc(C(=O)n2c(N)nc3ccccc32)cc1	PrP 5UTR inh 74 | PrP 5UTR single 55
Cc1ccc(N(C)C(=O)c2cnn(-c3ccccc3)c2C)c(C)c1	none
